# Measurements as given in PMC10954555.
# How the values were obtained:
# [1] = molecular target: Large ribosomal subunit protein uL1 (UniProt P62906); assay: cross-linking mass spectrometry; other
# [2] = molecular target: 60S ribosome subunit biogenesis protein NIP7 homolog (UniProt Q9Y221); assay: cross-link between two proteins; cross-linking mass spectrometry; other
# [3] = molecular target: Heat shock cognate 71 kDa protein (UniProt P11142); assay: other; cross-linking mass spectrometry; other
# [4] = molecular target: Stress-70 protein, mitochondrial (UniProt P38646); assay: cross-link between two proteins; cross-linking mass spectrometry; other
# THO complex subunit 2 = THO complex subunit 2 (UniProt Q8NI27); assay: other; cross-linking mass spectrometry; other
# THO complex subunit 1 [5] = molecular target: THO complex subunit 1 (UniProt Q96FV9); assay: cross-link between two proteins; cross-linking mass spectrometry; other
# [6] = molecular target: Transcription initiation factor TFIID subunit 5 (UniProt Q15542); assay: other; cross-linking mass spectrometry; other
# [7] = molecular target: Transcription initiation factor TFIID subunit 9 (UniProt Q16594); assay: other; cross-linking mass spectrometry; other
# [8] = molecular target: Transcription initiation factor TFIID subunit 9B (UniProt Q9HBM6); assay: other; cross-linking mass spectrometry; other
# [9] = molecular target: Transcription initiation factor TFIID subunit 12 (UniProt Q16514); assay: cross-link between two proteins; cross-linking mass spectrometry; other
# ELAV-like protein 1 = ELAV-like protein 1 (UniProt Q15717); assay: other; affinity purification or IP with mass spectrometry; other
# [10] = molecular target: Heterogeneous nuclear ribonucleoprotein L (UniProt P14866); assay: cross-link between two proteins; affinity purification or IP with mass spectrometry; cross-linking mass spectrometry; other
# [11] = molecular target: DNA topoisomerase 3-alpha (UniProt Q13472); assay: cross-link between two proteins; cross-linking mass spectrometry; other
# [12] = molecular target: RecQ-mediated genome instability protein 1 (UniProt Q9H9A7); assay: as above
# [13] = molecular target: Heterogeneous nuclear ribonucleoprotein A0 (UniProt Q13151); assay: as above
# [14] = molecular target: Paired amphipathic helix protein Sin3a (UniProt Q96ST3); assay: as above
# Pinin = Pinin (UniProt Q9H307); assay: as above
# [15] = molecular target: Polyhomeotic-like protein 2 (UniProt Q8IXK0); assay: as above
# [16] = molecular target: Pre-mRNA-processing factor 19 (UniProt Q9UMS4); assay: as above
# [17] = molecular target: SAGA-associated factor 29 (UniProt Q96ES7); assay: as above
# [18] = molecular target: Sin3 histone deacetylase corepressor complex component SDS3 (UniProt Q9H7L9); assay: as above
# [19] = molecular target: Splicing factor 3A subunit 1 (UniProt Q15459); assay: as above
# [20] = molecular target: Transcription factor JunD (UniProt P17535); assay: as above
# [21] = molecular target: Transcription initiation factor TFIID subunit 3 (UniProt Q5VWG9); assay: as above
# [22] = molecular target: Transcription initiation factor TFIID subunit 9 (UniProt Q16594); assay: as above
# [23] = molecular target: Transcription initiation factor TFIID subunit 9B (UniProt Q9HBM6); assay: as above
# [24] = molecular target: Apoptotic chromatin condensation inducer in the nucleus (UniProt Q9UKV3); assay: cross-linking mass spectrometry; other
# Protein lin-54 homolog [25] = molecular target: Protein lin-54 homolog (UniProt Q6MZP7); assay: cross-linking mass spectrometry; other
# Protein lin-9 homolog = Protein lin-9 homolog (UniProt Q5TKA1); assay: cross-linking mass spectrometry; other
# THO complex subunit 1 [26] = molecular target: THO complex subunit 1 (UniProt Q96FV9); assay: cross-linking mass spectrometry; other
# [27] = molecular target: ATP-dependent chromatin remodeler CHD4 (UniProt Q14839); assay: other; cross-linking mass spectrometry; other
# [28] = molecular target: Metastasis-associated protein MTA1 (UniProt Q13330); assay: other; cross-linking mass spectrometry; other
# [29] = molecular target: Transcriptional repressor p66-alpha (UniProt Q86YP4); assay: other; cross-linking mass spectrometry; other
# DNA topoisomerase 2-beta = DNA topoisomerase 2-beta (UniProt Q02880); assay: other; cross-linking mass spectrometry; other
# [30] = molecular target: Heterogeneous nuclear ribonucleoprotein A/B (UniProt Q99729); assay: other; cross-linking mass spectrometry; other
# [31] = molecular target: Heterogeneous nuclear ribonucleoprotein Q (UniProt O60506); assay: other; cross-linking mass spectrometry; other
# Histone H1.2 = Histone H1.2 (UniProt P16403); assay: other; cross-linking mass spectrometry; other
# [32] = molecular target: Mediator of RNA polymerase II transcription subunit 17 (UniProt Q9NVC6); assay: other; cross-linking mass spectrometry; other
# [33] = molecular target: Methyl-CpG-binding domain protein 2 (UniProt Q9UBB5); assay: other; cross-linking mass spectrometry; other
# [34] = molecular target: Methylcrotonoyl-CoA carboxylase beta chain, mitochondrial (UniProt Q9HCC0); assay: other; cross-linking mass spectrometry; other
# [35] = molecular target: Probable ATP-dependent RNA helicase DDX23 (UniProt Q9BUQ8); assay: other; cross-linking mass spectrometry; other
# Protein lin-54 homolog [36] = molecular target: Protein lin-54 homolog (UniProt Q6MZP7); assay: other; cross-linking mass spectrometry; other
# RNA-binding protein EWS = RNA-binding protein EWS (UniProt Q01844); assay: other; cross-linking mass spectrometry; other
# [37] = molecular target: Scaffold attachment factor B1 (UniProt Q15424); assay: other; cross-linking mass spectrometry; other
# [38] = molecular target: Serine/arginine-rich splicing factor 1 (UniProt Q07955); assay: other; cross-linking mass spectrometry; other
# Spindlin-1 = Spindlin-1 (UniProt Q9Y657); assay: other; cross-linking mass spectrometry; other
# THO complex subunit 7 = THO complex subunit 7 (UniProt Q6I9Y2); assay: other; cross-linking mass spectrometry; other
# [39] = molecular target: Torsin-1A-interacting protein 1 (UniProt Q5JTV8); assay: other; cross-linking mass spectrometry; other
# [40] = molecular target: Transcription initiation factor TFIID subunit 12 (UniProt Q16514); assay: other; cross-linking mass spectrometry; other
# [41] = molecular target: Trifunctional enzyme subunit beta, mitochondrial (UniProt P55084); assay: other; co-fractionation; cross-linking mass spectrometry; other
# Chain of Transcription initiation factor TFIID subunit 10, Q12962 (Q12962 whole entry): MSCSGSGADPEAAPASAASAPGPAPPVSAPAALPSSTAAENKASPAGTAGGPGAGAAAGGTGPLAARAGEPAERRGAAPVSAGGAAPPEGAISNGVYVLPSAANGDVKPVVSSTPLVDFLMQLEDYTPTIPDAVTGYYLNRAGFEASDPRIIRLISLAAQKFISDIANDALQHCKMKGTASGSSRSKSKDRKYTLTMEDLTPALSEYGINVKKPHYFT
# Chain of Transcription initiation factor TFIID subunit 12 (Q16514 whole entry): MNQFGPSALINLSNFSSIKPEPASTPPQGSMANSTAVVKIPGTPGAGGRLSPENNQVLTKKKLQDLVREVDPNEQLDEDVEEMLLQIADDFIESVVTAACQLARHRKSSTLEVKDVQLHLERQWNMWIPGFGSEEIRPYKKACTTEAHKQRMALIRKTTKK
# Chain of Transcription initiation factor TFIID subunit 9 (Q16594 whole entry): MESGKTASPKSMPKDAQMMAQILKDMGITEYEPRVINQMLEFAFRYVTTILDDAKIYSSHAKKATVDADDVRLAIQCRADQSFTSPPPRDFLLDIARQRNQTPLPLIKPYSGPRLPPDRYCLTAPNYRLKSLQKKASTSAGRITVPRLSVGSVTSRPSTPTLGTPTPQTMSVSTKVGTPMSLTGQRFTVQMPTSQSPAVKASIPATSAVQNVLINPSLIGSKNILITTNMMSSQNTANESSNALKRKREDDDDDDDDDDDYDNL
# Chain of Transcription initiation factor TFIID subunit 9B (Q9HBM6 whole entry): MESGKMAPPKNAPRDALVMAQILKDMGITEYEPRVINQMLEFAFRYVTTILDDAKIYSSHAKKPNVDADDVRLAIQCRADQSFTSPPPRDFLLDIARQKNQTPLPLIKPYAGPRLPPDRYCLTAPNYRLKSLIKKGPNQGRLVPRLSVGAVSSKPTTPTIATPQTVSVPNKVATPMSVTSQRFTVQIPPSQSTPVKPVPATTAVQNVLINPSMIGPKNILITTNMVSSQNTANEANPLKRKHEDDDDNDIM
# Chain of Endoplasmic reticulum chaperone BiP, P11021 (P11021 whole entry): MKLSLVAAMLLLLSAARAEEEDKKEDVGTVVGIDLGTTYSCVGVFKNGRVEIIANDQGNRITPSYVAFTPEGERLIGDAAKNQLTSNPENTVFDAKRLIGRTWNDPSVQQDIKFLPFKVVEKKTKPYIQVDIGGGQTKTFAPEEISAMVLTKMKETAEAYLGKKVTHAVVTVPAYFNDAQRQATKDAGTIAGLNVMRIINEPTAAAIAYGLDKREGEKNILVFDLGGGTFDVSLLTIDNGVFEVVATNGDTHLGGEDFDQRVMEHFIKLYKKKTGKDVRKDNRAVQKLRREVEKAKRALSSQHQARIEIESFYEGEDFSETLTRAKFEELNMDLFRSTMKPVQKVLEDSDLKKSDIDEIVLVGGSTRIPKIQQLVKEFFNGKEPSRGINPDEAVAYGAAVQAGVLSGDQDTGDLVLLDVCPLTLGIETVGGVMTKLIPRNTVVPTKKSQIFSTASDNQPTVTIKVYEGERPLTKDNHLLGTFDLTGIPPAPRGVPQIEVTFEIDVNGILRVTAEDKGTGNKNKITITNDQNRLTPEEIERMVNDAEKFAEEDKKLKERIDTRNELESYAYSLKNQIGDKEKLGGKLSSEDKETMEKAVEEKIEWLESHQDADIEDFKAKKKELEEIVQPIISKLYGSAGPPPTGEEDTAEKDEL
# Chain of THO complex subunit 1 (Q96FV9 whole entry, one chain of several): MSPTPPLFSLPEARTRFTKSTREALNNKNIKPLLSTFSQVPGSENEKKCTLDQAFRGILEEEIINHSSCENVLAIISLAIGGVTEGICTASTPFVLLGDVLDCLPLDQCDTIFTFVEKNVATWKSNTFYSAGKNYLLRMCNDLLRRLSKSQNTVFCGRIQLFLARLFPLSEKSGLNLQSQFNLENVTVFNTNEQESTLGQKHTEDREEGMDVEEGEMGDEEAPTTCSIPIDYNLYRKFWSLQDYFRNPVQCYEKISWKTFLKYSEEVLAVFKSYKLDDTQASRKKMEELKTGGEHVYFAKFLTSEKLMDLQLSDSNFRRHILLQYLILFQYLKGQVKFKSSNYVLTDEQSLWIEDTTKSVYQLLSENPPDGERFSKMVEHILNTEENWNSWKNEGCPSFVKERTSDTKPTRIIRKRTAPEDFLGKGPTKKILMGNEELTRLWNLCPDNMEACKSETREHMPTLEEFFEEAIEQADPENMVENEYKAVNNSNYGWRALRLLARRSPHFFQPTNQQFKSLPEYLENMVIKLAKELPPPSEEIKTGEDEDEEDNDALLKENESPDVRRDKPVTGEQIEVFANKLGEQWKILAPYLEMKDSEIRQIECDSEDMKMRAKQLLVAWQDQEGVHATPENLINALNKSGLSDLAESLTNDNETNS
# Chain of Transcriptional repressor p66-alpha (Q86YP4 whole entry): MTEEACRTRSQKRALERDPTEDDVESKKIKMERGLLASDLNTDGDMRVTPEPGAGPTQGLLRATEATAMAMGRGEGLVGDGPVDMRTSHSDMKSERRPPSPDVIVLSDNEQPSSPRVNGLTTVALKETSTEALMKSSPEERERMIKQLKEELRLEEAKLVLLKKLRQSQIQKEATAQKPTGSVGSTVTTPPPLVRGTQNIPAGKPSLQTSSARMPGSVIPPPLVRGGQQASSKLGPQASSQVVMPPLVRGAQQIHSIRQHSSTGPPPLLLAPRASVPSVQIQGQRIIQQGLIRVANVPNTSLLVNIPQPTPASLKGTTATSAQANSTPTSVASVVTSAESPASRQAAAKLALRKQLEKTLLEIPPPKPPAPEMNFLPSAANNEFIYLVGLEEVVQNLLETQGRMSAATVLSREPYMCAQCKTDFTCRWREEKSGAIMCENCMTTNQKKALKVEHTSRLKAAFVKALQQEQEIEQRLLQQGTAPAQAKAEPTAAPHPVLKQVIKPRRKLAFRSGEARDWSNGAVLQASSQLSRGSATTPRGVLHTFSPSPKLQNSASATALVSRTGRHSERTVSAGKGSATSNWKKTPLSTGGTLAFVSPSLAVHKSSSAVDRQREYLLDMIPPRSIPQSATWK
# Chain of THO complex subunit 2 (Q8NI27 whole entry, one chain of several): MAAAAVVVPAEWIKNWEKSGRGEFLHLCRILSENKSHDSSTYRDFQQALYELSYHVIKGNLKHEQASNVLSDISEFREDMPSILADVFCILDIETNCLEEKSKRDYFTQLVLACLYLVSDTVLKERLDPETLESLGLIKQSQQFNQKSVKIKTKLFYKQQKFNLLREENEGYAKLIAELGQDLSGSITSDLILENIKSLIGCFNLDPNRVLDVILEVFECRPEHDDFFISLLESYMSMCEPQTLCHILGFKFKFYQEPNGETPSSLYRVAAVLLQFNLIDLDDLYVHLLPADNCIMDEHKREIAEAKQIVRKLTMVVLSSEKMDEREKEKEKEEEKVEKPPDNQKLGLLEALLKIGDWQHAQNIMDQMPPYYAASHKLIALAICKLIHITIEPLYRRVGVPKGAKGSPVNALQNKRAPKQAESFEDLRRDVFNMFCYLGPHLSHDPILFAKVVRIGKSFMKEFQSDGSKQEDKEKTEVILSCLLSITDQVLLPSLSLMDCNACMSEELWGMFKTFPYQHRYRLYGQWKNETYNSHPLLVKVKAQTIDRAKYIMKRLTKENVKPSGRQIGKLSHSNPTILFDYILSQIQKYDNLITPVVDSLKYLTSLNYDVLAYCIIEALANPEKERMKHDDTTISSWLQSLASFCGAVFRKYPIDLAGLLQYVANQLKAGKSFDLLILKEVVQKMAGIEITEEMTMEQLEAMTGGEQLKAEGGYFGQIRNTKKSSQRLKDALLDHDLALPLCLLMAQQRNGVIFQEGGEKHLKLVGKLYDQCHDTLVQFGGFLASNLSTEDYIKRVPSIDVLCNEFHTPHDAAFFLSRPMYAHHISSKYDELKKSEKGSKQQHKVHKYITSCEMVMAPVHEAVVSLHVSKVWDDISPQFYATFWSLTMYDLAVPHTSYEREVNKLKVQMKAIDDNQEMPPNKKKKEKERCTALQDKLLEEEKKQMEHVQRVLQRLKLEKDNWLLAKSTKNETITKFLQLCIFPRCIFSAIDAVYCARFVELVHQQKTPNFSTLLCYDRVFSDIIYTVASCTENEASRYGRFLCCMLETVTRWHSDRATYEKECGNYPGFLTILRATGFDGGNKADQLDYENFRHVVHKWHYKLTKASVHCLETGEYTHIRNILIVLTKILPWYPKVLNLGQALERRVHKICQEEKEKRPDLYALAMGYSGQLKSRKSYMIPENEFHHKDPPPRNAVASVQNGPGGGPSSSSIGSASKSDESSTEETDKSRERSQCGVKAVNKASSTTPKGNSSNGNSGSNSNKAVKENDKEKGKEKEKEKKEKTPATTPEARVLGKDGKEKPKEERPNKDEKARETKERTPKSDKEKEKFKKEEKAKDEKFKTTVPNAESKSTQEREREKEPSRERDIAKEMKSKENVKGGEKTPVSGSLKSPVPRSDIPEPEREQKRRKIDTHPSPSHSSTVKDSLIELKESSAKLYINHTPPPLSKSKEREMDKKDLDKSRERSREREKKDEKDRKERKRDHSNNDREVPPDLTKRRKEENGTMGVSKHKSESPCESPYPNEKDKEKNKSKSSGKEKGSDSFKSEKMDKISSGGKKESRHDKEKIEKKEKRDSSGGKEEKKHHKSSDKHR
# Chain of Heterogeneous nuclear ribonucleoprotein A0 (Q13151 whole entry): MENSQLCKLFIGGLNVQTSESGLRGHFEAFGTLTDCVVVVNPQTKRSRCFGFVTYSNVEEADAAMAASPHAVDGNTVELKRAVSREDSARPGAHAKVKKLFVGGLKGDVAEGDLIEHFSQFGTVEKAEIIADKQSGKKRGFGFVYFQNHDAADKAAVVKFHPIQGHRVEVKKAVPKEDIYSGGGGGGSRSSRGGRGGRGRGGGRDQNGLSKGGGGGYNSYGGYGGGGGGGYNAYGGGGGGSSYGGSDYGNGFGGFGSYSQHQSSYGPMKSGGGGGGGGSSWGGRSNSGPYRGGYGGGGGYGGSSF
# Chain of Spindlin-1 (Q9Y657 whole entry): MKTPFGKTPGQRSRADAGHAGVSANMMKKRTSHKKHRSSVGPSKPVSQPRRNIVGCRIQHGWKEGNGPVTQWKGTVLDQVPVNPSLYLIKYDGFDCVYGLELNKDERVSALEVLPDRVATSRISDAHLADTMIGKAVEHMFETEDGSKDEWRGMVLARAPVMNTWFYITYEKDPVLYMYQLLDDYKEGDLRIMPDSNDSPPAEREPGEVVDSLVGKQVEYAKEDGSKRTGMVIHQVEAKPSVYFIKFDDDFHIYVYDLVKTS
substance,measurement,setting,value
"28S rRNA (cytosine(4447)-C(5))-methyltransferase, P46087",listed as a hit,[1],yes
same,listed as a hit,[2],yes
"Endoplasmic reticulum chaperone BiP, P11021",listed as a hit,[3],yes
same,listed as a hit,[4],yes
"THO complex subunit 7, Q6I9Y2",listed as a hit,THO complex subunit 2,yes
same,listed as a hit,THO complex subunit 1 [5],yes
"Transcription initiation factor TFIID subunit 4, O00268",listed as a hit,[6],yes
same,listed as a hit,[7],yes
same,listed as a hit,[8],yes
same,listed as a hit,[9],yes
"Heterogeneous nuclear ribonucleoproteins C1/C2, P07910",listed as a hit,ELAV-like protein 1,yes
same,listed as a hit,[10],yes
"RecQ-like DNA helicase BLM, P54132",listed as a hit,[11],yes
same,listed as a hit,[12],yes
"Heterogeneous nuclear ribonucleoproteins A2/B1, P22626",listed as a hit,[13],yes
"Heterogeneous nuclear ribonucleoprotein A1, P09651",listed as a hit,[13],yes
"Histone deacetylase complex subunit SAP30, O75446",listed as a hit,[14],yes
"RNA-binding protein with serine-rich domain 1, Q15287",listed as a hit,Pinin,yes
"E3 ubiquitin-protein ligase RING1, Q06587",listed as a hit,[15],yes
"Pre-mRNA-splicing factor SPF27, O75934",listed as a hit,[16],yes
"DNA topoisomerase 3-alpha, Q13472",listed as a hit,[12],yes
"Transcriptional adapter 3, O75528",listed as a hit,[17],yes
"Breast cancer metastasis-suppressor 1-like protein, Q5PSV4",listed as a hit,[18],yes
"Paired amphipathic helix protein Sin3a, Q96ST3",listed as a hit,[18],yes
"Splicing factor 3B subunit 2, Q13435",listed as a hit,[19],yes
"Cyclic AMP-dependent transcription factor ATF-2, P15336",listed as a hit,[20],yes
"Transcription initiation factor TFIID subunit 10, Q12962",listed as a hit,[9],yes
same,listed as a hit,[21],yes
same,listed as a hit,[22],yes
"Transcription initiation factor TFIID subunit 12, Q16514",listed as a hit,[22],yes
same,listed as a hit,[23],yes
"Histone deacetylase complex subunit SAP18, O00422",listed as a hit,[24],yes
"Protein lin-52 homolog, Q52LA3",listed as a hit,Protein lin-54 homolog [25],yes
same,listed as a hit,Protein lin-9 homolog,yes
"THO complex subunit 2, Q8NI27",listed as a hit,THO complex subunit 1 [26],yes
"Metastasis-associated protein MTA2, O94776",listed as a hit,[27],yes
same,listed as a hit,[28],yes
same,listed as a hit,[29],yes
"DNA topoisomerase 2-alpha, P11388",listed as a hit,DNA topoisomerase 2-beta,yes
"Heterogeneous nuclear ribonucleoprotein U, Q00839",listed as a hit,[30],yes
"Heterogeneous nuclear ribonucleoprotein R, O43390",listed as a hit,[31],yes
"Histone H1.3, P16402",listed as a hit,Histone H1.2,yes
"Mediator of RNA polymerase II transcription subunit 6, O75586",listed as a hit,[32],yes
"Transcriptional repressor p66-beta, Q8WXI9",listed as a hit,[33],yes
"Methylcrotonoyl-CoA carboxylase subunit alpha, mitochondrial, Q96RQ3",listed as a hit,[34],yes
"CD2 antigen cytoplasmic tail-binding protein 2, O95400",listed as a hit,[35],yes
"Protein lin-9 homolog, Q5TKA1",listed as a hit,Protein lin-54 homolog [36],yes
"RNA-binding protein FUS, P35637",listed as a hit,RNA-binding protein EWS,yes
"Scaffold attachment factor B2, Q14151",listed as a hit,[37],yes
"Serine/arginine-rich splicing factor 3, P84103",listed as a hit,[38],yes
"Spindlin interactor and repressor of chromatin-binding protein, Q9BUA3",listed as a hit,Spindlin-1,yes
"THO complex subunit 5, Q13769",listed as a hit,THO complex subunit 2,yes
same,listed as a hit,THO complex subunit 7,yes
"Prelamin-A/C, P02545",listed as a hit,[39],yes
"Transcription initiation factor TFIID subunit 5, Q15542",listed as a hit,[40],yes
same,listed as a hit,[8],yes
"Transcription initiation factor TFIID subunit 6, P49848",listed as a hit,[8],yes
"ATP-dependent chromatin remodeler CHD4, Q14839",listed as a hit,[29],yes
"Trifunctional enzyme subunit alpha, mitochondrial, P40939",listed as a hit,[41],yes
